PubChem BioAssay AID1159580 (chemical genetic matrix, 2015)
About 2,000 (36%) of roughly 5,500 compounds were called active. Inconclusive results (about 18%) are left out. Cut-off read from the data, not from the text of the source: active = normalized growth mostly below about 0.91 (no sharp cut-off); inconclusive = no clear call, values can overlap the other calls; inactive = mostly above about 0.92. This is one part of the list.

Test: chemical genetic growth profiling, strain panel (AID 1159580);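 note: tested at 20 µM; growth read once vehicle control cultures reached saturation at 30 °C; 1 = growth at the plate median or of vehicle wells; lower values mean less growth of the strain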
Settings: growth OD

Measured: normalized growth

NC(=NCCCCCCN=C(N)N=C(N)Nc1ccc(Cl)cc1)N=C(N)Nc1ccc(Cl)cc1
active: S. cerevisiae deletion strains, locus YJR075W, strain HOC1, active compounds read low 0.0644 | S. cerevisiae deletion strains, locus YKL009W, strain mrt4, active compounds read low 0.478 | S. cerevisiae deletion strains, locus YKL085W, strain MDH1 (second series), active compounds read low 0.906 | S. cerevisiae deletion strains, locus YKL085W, strain MDH1, active compounds read low 0.906 | S. cerevisiae deletion strains, locus YKL160W, strain elf1, active compounds read low 0.0627 | S. cerevisiae deletion strains, locus YKL190W, strain CNB1, active compounds read low 0.0461 | S. cerevisiae deletion strains, locus YKR001C, strain vps1, active compounds read low 0.0656 | S. cerevisiae deletion strains, locus YKR026C, strain gcn3, active compounds read low 0.0624 | S. cerevisiae deletion strains, locus YKR091W, strain srl3, active compounds read low 0.0577 | S. cerevisiae deletion strains, locus YLL001W, strain dnm1, active compounds read low 0.0629 | S. cerevisiae deletion strains, locus YLL026W, active compounds read low 0.0551 | S. cerevisiae deletion strains, locus YLL041C, strain sdh2, active compounds read low 0.0558 | S. cerevisiae deletion strains, locus YLR027C, strain aat2, active compounds read low 0.0552 | S. cerevisiae deletion strains, locus YLR039C, strain RIC1, active compounds read low 0.0768 | S. cerevisiae deletion strains, locus YLR058C, strain SHM2, active compounds read low 0.0478 | S. cerevisiae deletion strains, locus YLR102C, strain apc9, active compounds read low 0.0634 | S. cerevisiae deletion strains, locus YLR113W, strain HOG1, active compounds read low 0.126 | S. cerevisiae deletion strains, locus YLR221C, strain rsa3, active compounds read low 0.058 | S. cerevisiae deletion strains, locus YLR258W, strain gsy2, active compounds read low 0.0585 | S. cerevisiae deletion strains, locus YLR262C, strain YPT6 (second series), active compounds read low 0.0721 | S. cerevisiae deletion strains, locus YLR262C, strain YPT6, active compounds read low 0.0923 | S. cerevisiae deletion strains, locus YLR268W, strain sec22, active compounds read low 0.0678 | S. cerevisiae deletion strains, locus YLR320W, strain mms22, active compounds read low 0.0755 | S. cerevisiae deletion strains, locus YLR330W, strain CHS5, active compounds read low 0.0516 | S. cerevisiae deletion strains, locus YLR342W, strain FKS1 (second series), active compounds read low 0.0692 | S. cerevisiae deletion strains, locus YLR342W, strain FKS1, active compounds read low 0.063 | S. cerevisiae deletion strains, locus YLR357W, strain rsc2, active compounds read low 0.116 | S. cerevisiae deletion strains, locus YLR370C, strain arc18, active compounds read low 0.0607 | S. cerevisiae deletion strains, locus YLR371W, strain rom2, active compounds read low 0.0627 | S. cerevisiae deletion strains, locus YLR384C, strain iki3, active compounds read low 0.057 | S. cerevisiae deletion strains, locus YLR418C, strain cdc73, active compounds read low 0.0991 | S. cerevisiae deletion strains, locus YML016C, strain PPZ1, active compounds read low 0.0482 | S. cerevisiae deletion strains, locus YML032C, strain rad52, active compounds read low 0.0699 | S. cerevisiae deletion strains, locus YML120C, strain ndi1, active compounds read low 0.0569 | S. cerevisiae deletion strains, locus YML124C, strain tub3, active compounds read low 0.0596 | S. cerevisiae deletion strains, locus YMR058W, strain fet3, active compounds read low 0.0607 | S. cerevisiae deletion strains, locus YMR078C, strain ctf18, active compounds read low 0.071 | S. cerevisiae deletion strains, locus YMR125W, strain sto1, active compounds read low 0.0789 | S. cerevisiae deletion strains, locus YMR129W, active compounds read low 0.0564 | S. cerevisiae deletion strains, locus YMR205C, strain PFK2, active compounds read low 0.0855 | S. cerevisiae deletion strains, locus YMR223W, strain ubp8, active compounds read low 0.0651 | S. cerevisiae deletion strains, locus YMR231W, strain pep5, active compounds read low 0.064 | S. cerevisiae deletion strains, locus YMR263W, strain SAP30, active compounds read low 0.0566 | S. cerevisiae deletion strains, locus YMR307W, strain GAS1, active compounds read low 0.0969 | S. cerevisiae deletion strains, locus YNL067W, strain RPL9B, active compounds read low 0.0509 | S. cerevisiae deletion strains, locus YNL071W, strain lat1, active compounds read low 0.0604 | S. cerevisiae deletion strains, locus YNL128W, strain TEP1, active compounds read low 0.0651 | S. cerevisiae deletion strains, locus YNL153C, strain GIM3, active compounds read low 0.0505 | S. cerevisiae deletion strains, locus YNL183C, strain NPR1, active compounds read low 0.139 | S. cerevisiae deletion strains, locus YNL209W, strain ssb2, active compounds read low 0.057 | S. cerevisiae deletion strains, locus YNL233W, strain BNI4, active compounds read low 0.0552 | S. cerevisiae deletion strains, locus YNL248C, strain rpa49, active compounds read low 0.075 | S. cerevisiae deletion strains, locus YNL271C, strain bni1, active compounds read low 0.607 | S. cerevisiae deletion strains, locus YNL298W, strain CLA4, active compounds read low 0.0653 | S. cerevisiae deletion strains, locus YNL307C, strain MCK1, active compounds read low 0.0676 | S. cerevisiae deletion strains, locus YNL322C, strain KRE1 (second series), active compounds read low 0.0655 | S. cerevisiae deletion strains, locus YNL322C, strain KRE1, active compounds read low 0.0467 | S. cerevisiae deletion strains, locus YNR049C, strain mso1, active compounds read low 0.0617 | S. cerevisiae deletion strains, locus YNR052C, strain pop2, active compounds read low 0.0607 | S. cerevisiae deletion strains, locus YOL006C, strain TOP1, active compounds read low 0.107 | S. cerevisiae deletion strains, locus YOL012C, strain htz1 0.183 | S. cerevisiae deletion strains, locus YOL147C, strain pex11, active compounds read low 0.0595 | S. cerevisiae deletion strains, locus YOR001W, strain rrp6, active compounds read low 0.0681 | S. cerevisiae deletion strains, locus YOR061W, strain CKA2, active compounds read low 0.0471 | S. cerevisiae deletion strains, locus YOR069W, strain VPS5, active compounds read low 0.0468 | S. cerevisiae deletion strains, locus YOR070C, strain gyp1, active compounds read low 0.0572 | S. cerevisiae deletion strains, locus YOR080W, strain dia2, active compounds read low 0.0623 | S. cerevisiae deletion strains, locus YOR083W, strain WHI5, active compounds read low 0.0615 | S. cerevisiae deletion strains, locus YOR106W, strain vam3, active compounds read low 0.0675 | S. cerevisiae deletion strains, locus YOR136W, strain idh2, active compounds read low 0.0708 | S. cerevisiae deletion strains, locus YOR144C, strain elg1, active compounds read low 0.0593 | S. cerevisiae deletion strains, locus YOR184W, strain ser1, active compounds read low 0.0744 | S. cerevisiae deletion strains, locus YOR231W, strain MKK1, active compounds read low 0.0973 | S. cerevisiae deletion strains, locus YOR265W, strain rbl2, active compounds read low 0.0543 | S. cerevisiae deletion strains, locus YOR270C, strain vph1, active compounds read low 0.107 | S. cerevisiae deletion strains, locus YOR290C, strain snf2, active compounds read low 0.0655 | S. cerevisiae deletion strains, locus YOR316C, strain cot1, active compounds read low 0.0609 | S. cerevisiae deletion strains, locus YPL051W, strain arl3, active compounds read low 0.0612 | S. cerevisiae deletion strains, locus YPL055C, strain LGE1, active compounds read low 0.0688 | S. cerevisiae deletion strains, locus YPL078C, strain atp4, active compounds read low 0.0665 | S. cerevisiae deletion strains, locus YPL106C, strain sse1, active compounds read low 0.0968 | S. cerevisiae deletion strains, locus YPL240C, strain hsp82, active compounds read low 0.0556 | S. cerevisiae deletion strains, locus YPL241C, strain CIN2, active compounds read low 0.0486 | S. cerevisiae deletion strains, locus YPL256C, strain CLN2, active compounds read low 0.124 | S. cerevisiae deletion strains, locus YPR119W, strain clb2, active compounds read low 0.0667 | S. cerevisiae deletion strains, locus YPR163C, strain tif3, active compounds read low 0.0696 | S. cerevisiae deletion strains, locus YPR167C, strain met16, active compounds read low 0.0625 | S. cerevisiae deletion strains, strain wtn01, active compounds read low 0.0592 | S. cerevisiae strains, strain wild type, active compounds read low 0.0489
inactive: S. cerevisiae deletion strains, locus YKL068W, active compounds read low 0.977 | S. cerevisiae deletion strains, locus YNL250W, strain rad50, active compounds read low 0.909 | S. cerevisiae deletion strains, locus YPR141C, strain kar3, active compounds read low 1.01
